Reference: PubChem BioAssay (NCI)
About 83,000 compounds went through this panel and 20% of them were active in at least one assay; those are over-represented in the sample as a whole.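 Single-concentration screen, 48 h exposure, 96-well plates. Endpoint: percent growth. Below 10 = active.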 Values without a mark were called inactive. Calls of active or inactive are those of the source.

The compounds below were run on HL-60(TB) leukemia (assay: NCI-60 one-dose screen, 48 h (100 = growth as untreated, 0 = no growth, -100 = all killed)). Details: 10 µM unless noted.

| Structure (SMILES) | growth |
| --- | --- |
| O=C(NC1CC1)c1cc2n(n1)CC(c1ccccc1)N2 (stereo not given) | 107% |
| COc1cc(OC)c(NC(=O)n2ncc3cc(Nc4ncnc5ccccc45)ccc32)cc1Cl | 82.9% |
| CCOCc1nc2ccccc2c(=O)[nH]1 | 107% |
| CCOC(=O)c1cc(C(=O)c2cc(OC)cc(OC)c2)n2ncc3ccccc3c12 | -8.3% (active) |
| CN(Cc1ccccc1)c1nc(Cl)c(C2CC(c3ccc(F)cc3)=NN2C=O)s1 (stereo not given) | 102% |
| O=C(O)COc1ccc(F)cc1 | 94.2% |
| NC(=S)NN=C1CCCCC1 | 74.1% |
| C/C=C/C1OC23CCCCC2C(C#N)(C(=N)O3)C1(C#N)C#N (stereo not given) | 106% |
| CN(C)c1cc(NN=C(c2ccc(O)cc2)c2ccc(O)cc2)c([N+](=O)[O-])cc1[N+](=O)[O-] | 127% |
| O=c1c2cc(F)cc(Cl)c2sc2c(NCCCNCCO)nc3ccccc3c12 | 77.1% |
| COc1ccc(-c2cc(-c3ccc(N(C)C)cc3)c(C#N)c(N3CCCC3)n2)cc1 | 67.2% |
| COc1ccc(C/C(C)=C(/c2ccc(OCCCN(C)C)cc2)c2ccc(OC(C)=O)cc2)cc1 | 70.8% |
| COc1nc2c(c(=O)n1C)CN(c1ccccc1)C(=O)CN2C | 93% [100 µM] |
| CCOC(=O)c1c(C)nn(CC(O)c2ccccc2)c1NC(=O)Nc1cccc(F)c1 (stereo not given) | 107% |
| CCN(CC)CCCC(C)Nc1ccnc2ccc(Oc3ccccc3)cc12 (stereo not given) | 72.6% |
| Cc1cc(C)cc(NC(=O)Cn2nncc2CN2C(=O)CSC2=O)c1 | 97.9% |
| CN1CCCCC1CCN1c2ccccc2Sc2ccc(Cl)cc21 (stereo not given) | 42.1% |
| O=C(Nc1ccc(NCCN2CCOCC2)nc1)c1ccc([N+](=O)[O-])cc1 | 127% |
| O=C(O)c1ccc2nc(-c3ccc(OCCCCCOc4ccc(-c5nc6ccc(C(=O)O)cc6[nH]5)cc4)cc3)[nH]c2c1 | 108% |
| c1ccc(-c2cc(-c3cc(-c4ccccc4)on3)no2)cc1 | 64% |

| Structure (SMILES) | growth |
| --- | --- |
| S=c1[nH]nc(-c2cc3ccc2CCc2ccc(cc2)CC3)n1C1CC1 | 106% |
| CC1CCN(CCOc2ccc(CNc3ccc4nc(CCC5CCCCC5)[nH]c4c3)cc2)CC1 | 5.83% (active) |
| CCCCCSc1ccc2nc(NC(=O)OCCC)sc2c1 | 5.41% (active) |
| CCN(CC)C(=O)C[N+](C)(C)CCOC(c1ccccc1)c1ccccc1 | 97.5% |
| NC(=O)NCCO | 109% |
| Cn1cc(-c2nnc(-c3cn(C)c4ncc(Br)cc34)s2)c2cc(Br)ccc21 | 106% |
| COc1cc2c(cc1OC)-c1cc(OC)c(OC)cc1C(CN(C)C)C2 (stereo not given) | 69.8% [100 µM] |
| Oc1ccc(/C=N/NC(=S)Nc2ccccc2)nc1 | -8.79% (active) |
| CCOP(=O)(OCC)C1CP(=O)(c2ccccc2)CC(C)=C1Cl (stereo not given) | 92.1% |
| COc1ccc(-c2nc3cc(C(=O)NC4CCCCC4)ccc3n2C2CCCCC2)cc1 | 79.1% |
| COc1cc(C2CC(c3cccc(Nc4ccncc4)c3)=NN2c2ccccc2)cc(OC)c1OC (stereo not given) | -43.8% (active) |
| Nc1ccc(Nc2nccc(-c3ccc4ccccc4c3)n2)cc1 | 21.2% |
| O=C(Nc1cccc2c1C(=O)c1cccc(NC(=O)c3ccc(C(=O)Nc4cccc5c4C(=O)c4cccc(NC(=O)c6ccccc6)c4C5=O)cc3)c1C2=O)c1ccccc1 | 83.4% |
| Cc1ccc(-c2onc3c(=O)[nH]nc(-c4ccccc4)c23)cc1 | -8.12% (active) |
| Cc1nc(Nc2ccc(NC(=S)Nc3ccccc3)cc2)nc2nc(Nc3cccc(Cl)c3)[nH]c(=O)c12 | 57.1% |
| Cl.Fc1c[c-]c(-c2ccccn2)c(F)c1.[Pt].c1ccc([PH+](C[PH+](c2ccccc2)c2ccccc2)c2ccccc2)cc1 | -33.7% (active) |
| CCc1c2c(nc3ccc(OCc4ccc(B(O)O)cc4)cc13)-c1cc3c(c(=O)n1C2)COC(=O)[C@]3(O)CC | -40.8% (active) |
| Cc1cc(C)c(CCc2cc(C)c(C)cc2C)cc1C | 99.9% |
| N=C(N)c1ccc(-c2ccc(-c3ccc4ccccc4c3)s2)cc1 | 86.7% |
| COc1cc(CCNc2cnc3cc(N)cc(N)c3n2)cc(OC)c1 | 27.9% |
